# Experimental data taken from PubChem BioAssay (NCI).
# About 79,000 compounds went through this panel and 15% of them were active in at least one assay; those are over-represented in the sample as a whole. A number with no mark means an inactive call. Calls of active or inactive are those of the source. Cut-off read from the data, not from the text of the source: active = growth inhibition above about 70%; inactive = the rest.
# Legend:
# [1] = NCI Yeast Anticancer Drug Screen. Data for the rad50 strain (AID 155);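 note: 0% = growth of vehicle-only cultures of the same strain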; conditions: S. cerevisiae rad50 strain growth inhibition, active compounds read high
# Procedure, shortened: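 Compounds were tested on a yeast strain with an engineered DNA damage repair alteration; the reported value is growth inhibition normalised to vehicle treatment.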
# [2] = NCI Yeast Anticancer Drug Screen. Data for the mec2-1 strain (AID 157); conditions: S. cerevisiae mec2-1 strain, active compounds read high
# Procedure, shortened: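 Using mec2-1 yeast: add compound, measure growth, express inhibition versus vehicle-treated cultures.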
# [3] = NCI Yeast Anticancer Drug Screen. Data for the sgs1 mgt1 strain (AID 161);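 note: 0% = growth of cultures given vehicle only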; conditions: S. cerevisiae sgs1 mgt1 strain, active compounds read high
# Procedure, shortened: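 Percent growth inhibition was derived by comparing compound-exposed mutant yeast with vehicle-exposed cultures. The strain carries alterations in DNA damage repair.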
# [4] = NCI Yeast Anticancer Drug Screen. Data for the cln2 rad14 strain (AID 165);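 note: 0% = growth equal to vehicle treated cultures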; conditions: S. cerevisiae cln2 rad14 strain, active compounds read high
# Procedure, shortened: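 Yeast strain cln2 rad14, bearing defects in cell cycle control and DNA repair, serves as the test system; values reflect growth inhibition compared with vehicle.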
# [5] = NCI Yeast Anticancer Drug Screen. Data for the bub3 strain (AID 167); conditions: S. cerevisiae bub3 mutant strain, active compounds read high
# Procedure, shortened: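 Growth of a checkpoint-deficient yeast mutant is measured after compound exposure. Values represent inhibition relative to vehicle.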
# [6] = NCI Yeast Anticancer Drug Screen. Data for the mlh1 rad18 strain (AID 175); conditions: S. cerevisiae mlh1 rad18 strain growth inhibition, active compounds read high
# Procedure, shortened: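 Steps: expose repair-defective yeast to compound; measure growth; express inhibition against vehicle-treated controls.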
# [7] = at 5.0 µM (retest, dose inferred, filed as 0.5)
# [8] = at 50.0 µM (retest, dose inferred, filed as 5.0)
Compound,"growth inhibition [1, 7]","growth inhibition [1, 8]",growth inhibition ([1]; at 50.0 µM),"growth inhibition [2, 7] [%]","growth inhibition [2, 8]",growth inhibition ([2]; at 50.0 µM),"growth inhibition [3, 7] [%]","growth inhibition [3, 8]",growth inhibition ([3]; at 50.0 µM),"growth inhibition [4, 7] [%]","growth inhibition [4, 8]",growth inhibition ([4]; at 50.0 µM),"growth inhibition [5, 7]","growth inhibition [5, 8]",growth inhibition ([5]; at 50.0 µM),"growth inhibition [6, 7]","growth inhibition [6, 8]",growth inhibition ([6]; at 50.0 µM)
O=C(CCc1ccccc1)ON1C(=S)NC(c2ccccc2)(c2ccccc2)C1=S,14%,42%,29.7%,0,22%,55.7%,-11,64%,63.3%,16,59%,70.2% (active),0%,47%,79.2% (active),13%,61%,72.4% (active)
CCOC(=O)C1=NN(c2ccccc2)C(=O)/C1=C\N1C(=O)/C(=C/c2cccc(O)c2)SC1=S,-9%,11%,6.8%,-16,17%,1.9%,-2,9%,3.45%,-13,-13%,60.5%,4%,12%,3.45%,0%,10%,-4.9%
COc1cccc(N=N/C(=N\NC(=O)c2cc(Br)ccc2O)c2ccc(N(CCC#N)CCC#N)cc2OC)c1,17%,30%,72% (active),22,35%,48.9%,-8,34%,34.5%,0,19%,20.9%,-2%,42%,39.4%,26%,43%,76.2% (active)
Oc1ccc2c(c1)CCc1ccccc1-2,37%,98% (active),95.6% (active),36,98% (active),75.5% (active),11,88% (active),95.8% (active),1,98% (active),99.2% (active),83% (active),99% (active),98.8% (active),75% (active),98% (active),99.5% (active)
O=[N+]([O-])C=C(c1ccccc1)c1ccccc1,-23%,93% (active),96.8% (active),-12,89% (active),87.8% (active),7,86% (active),77.8% (active),-20,63%,76.8% (active),-1%,90% (active),88% (active),-12%,94% (active),93.2% (active)
COc1cc([C@@H]2c3cc4c(cc3[C@H](OC3OC5COC(c6ccccc6)OC5C(O)C3O)[C@H]3COC(=O)[C@H]23)OCO4)cc(OC)c1OC (some centres undefined),-4%,91% (active),81.3% (active),-13,77% (active),81% (active),18,70% (active),76.3% (active),12,56%,63%,5%,82% (active),77.5% (active),-4%,91% (active),81% (active)
O=C1C=C(Cl)C(=O)c2ccccc21,90% (active),99% (active),99% (active),35,100% (active),99% (active),30,99% (active),99.3% (active),31,98% (active),99.1% (active),47%,99% (active),98.8% (active),53%,99% (active),99% (active)
CC(C)(C)c1ccc(O)c(-c2ccccc2)c1,-3%,97% (active),99.2% (active),-6,98% (active),99.7% (active),-2,98% (active),99.5% (active),-8,98% (active),97.2% (active),2%,97% (active),99.2% (active),-4%,98% (active),66.5%
CN(C)CCN(C)CC(C)(C)C(=O)/C=C/c1ccc(Cl)c(Cl)c1,13%,99% (active),96.8% (active),4,99% (active),78.1% (active),6,99% (active),56.2%,-3,98% (active),8.2%,6%,99% (active),92.5% (active),8%,99% (active),70.5% (active)
Cc1ccc2cccc(OC(=O)Nc3cccc(C(F)(F)F)c3)c2n1,50%,95% (active),91.4% (active),39,98% (active),89.9% (active),50,100% (active),91.1% (active),38,98% (active),91% (active),42%,98% (active),90.9% (active),50%,98% (active),92.5% (active)
O=C(c1ccccc1)C(Br)C(Br)c1ccccc1 (centres undefined),31%,96% (active),97.7% (active),27,98% (active),98.8% (active),38,97% (active),43.2%,18,84% (active),39.8%,22%,97% (active),98.8% (active),43%,95% (active),97.2% (active)
O=C(Nc1ccc(Cl)c(Cl)c1)OCc1ccco1,51%,68%,91.4% (active),38,66%,93% (active),47,99% (active),92.9% (active),35,90% (active),91.7% (active),41%,81% (active),93.1% (active),48%,76% (active),92% (active)
N=C1C=C(N)C(=O)c2ccccc21,29%,87% (active),97.5% (active),16,40%,65.5%,25,80% (active),93.8% (active),12,54%,75.9% (active),31%,85% (active),94.3% (active),20%,83% (active),95% (active)
CN=C(N)N/N=C(\c1ccccc1)c1ccc(Br)cc1,11%,51%,46.4%,8,39%,71% (active),13,43%,16.9%,18,33%,12.3%,5%,63%,1.9%,10%,64%,-2.1%
Cc1cc(C(=C2C=CC(=Nc3ccccc3)C=C2)c2ccc(Nc3ccccc3)cc2)ccc1N,6%,60%,43.8%,7,82% (active),88.4% (active),-5,79% (active),65.3%,-8,69%,25.5%,30%,75% (active),83.3% (active),13%,71% (active),-23.6%
CC1(C)CCC2(C(=O)O)C(O)CC3(C)C(=CCC4C5(C)CCC(OC6OCC(O)C(O)C6OC6OCC(O)C(O)C6OC6OCC(O)C(OC7OC(CO)C(O)C(O)C7O)C6O)C(C)(C)C5CCC43C)C2C1 (centres undefined),8%,99% (active),77.3% (active),7,99% (active),87.3% (active),6,99% (active),88% (active),5,99% (active),86.6% (active),17%,100% (active),86.5% (active),14%,99% (active),-30.2%
COc1ccc2c(c1)c(CC(=O)O)c(C)n2C(=O)c1ccc(Cl)cc1,-1%,37%,82.2% (active),1,57%,48.2%,2,54%,88.7% (active),1,32%,80.7% (active),1%,30%,51.1%,-1%,39%,72% (active)
CC1C(c2ccccc2)OCCN1C(=S)Nc1ccc(S(=O)(=O)N2CCCCC2)cc1 (centres undefined),46%,86% (active),85.4% (active),46,84% (active),89.2% (active),65,97% (active),91.5% (active),62,96% (active),89.7% (active),73% (active),96% (active),90.1% (active),43%,88% (active),86.4% (active)
